Screen size: about 220,000 compounds; about 530 (0.24%) were called active. Rule as the data show it: active = inhibition above about 13%; inconclusive = no clear call, values can overlap the other calls; inactive = below that. Only a selection was taken, and actives are over-represented in it overall. Measured potencies and affinities stand elsewhere.
These molecules were tested against Bifunctional protein GlmU (Mycobacterium tuberculosis (strain ATCC 25618 / H37Rv)) (UniProt P9WMN3) (assay: inhibition of mycobacterial GlmU enzyme – biochemical, glucosamine-1-phosphate acetyltransferase (AID 1376;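 also: 0% = complete reaction with vehicle and 100% = reaction without substrate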)). Conditions: M. tuberculosis GlmU acetyltransferase enzyme assay; stronger effect = higher value;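 tested at 30 µM in the primary screen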.
Chain of Bifunctional protein GlmU (Mycobacterium tuberculosis (strain ATCC 25618 / H37Rv)) (P9WMN3 whole entry, looked up): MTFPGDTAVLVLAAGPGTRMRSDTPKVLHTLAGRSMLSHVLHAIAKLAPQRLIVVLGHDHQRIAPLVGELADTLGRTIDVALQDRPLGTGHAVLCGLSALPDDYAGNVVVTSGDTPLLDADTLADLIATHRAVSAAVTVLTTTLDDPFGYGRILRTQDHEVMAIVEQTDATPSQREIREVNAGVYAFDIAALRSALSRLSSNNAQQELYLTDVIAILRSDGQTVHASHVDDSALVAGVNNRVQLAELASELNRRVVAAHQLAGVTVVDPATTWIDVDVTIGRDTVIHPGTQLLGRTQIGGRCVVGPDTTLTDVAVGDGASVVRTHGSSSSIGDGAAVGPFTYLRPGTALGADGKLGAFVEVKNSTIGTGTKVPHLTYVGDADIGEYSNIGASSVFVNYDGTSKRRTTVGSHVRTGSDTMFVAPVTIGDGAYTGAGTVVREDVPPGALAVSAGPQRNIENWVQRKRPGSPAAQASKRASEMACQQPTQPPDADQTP

Q: How did the inhibition turn out when CCOC(=O)c1c(C)[nH]c(C(=O)CSc2nc3ccccc3o2)c1C was run?
A: -3.5% (inactive)

Q: With CC(=O)Nc1cccc(Oc2ccc([N+](=O)[O-])cc2Cl)c1 as the molecule, how does the inhibition read?
A: 2.81% (inactive)

Q: How did the inhibition turn out when O=C(CSCc1ccc(Cl)cc1Cl)Nc1ccccc1C(=O)Nc1ccc(C(=O)O)cc1 was run?
A: -3.25% (inactive)

Q: Which inhibition does the source give for CCNC(=O)Oc1ccc[nH]c1=O here?
A: 6.02% (inactive)

Q: CCN(CC)C(=O)CSc1nc2ccccc2c(=O)n1CC was tested. Which inhibition did it give?
A: -0.44% (inactive)

Q: For Cc1cc(NC(=O)C2CCCCC2C(=O)O)no1 (centres undefined), which inhibition is on record?
A: -2.61% (inactive)

Q: How did the inhibition turn out when CN(CCC1CCOCC1)Cc1nc(Cc2ccccc2F)no1 was run?
A: 3.72% (inactive)

Q: For CCn1c(CSc2nc3ccccc3s2)nnc1SCC(N)=O, which inhibition is on record?
A: 1.32% (inactive)

Q: With COc1ccc(NC(=O)C(CCS(C)(=O)=O)NC(C)=O)cc1 (centres undefined) as the molecule, how does the inhibition read?
A: 18.3% (active)

Q: With COc1cc(/C=C(\C#N)c2nc3ccccc3s2)cc([N+](=O)[O-])c1O as the molecule, how does the inhibition read?
A: 6.33% (inactive)

Q: With CC(C)S(=O)(=O)c1nsc2nc(=O)c(/C=C3\C=Nc4ccccc43)c(N)n12 as the molecule, how does the inhibition read?
A: 14.9% (active)

Q: For O=C1NC(=O)N(c2ccc(Cl)cc2)C(=O)/C1=C\c1ccc(Sc2nc3ccccc3[nH]2)o1, which inhibition is on record?
A: 12.5% (inactive)

Q: For Cc1noc(C)c1C(=O)N1CCc2ccccc21, which inhibition is on record?
A: 12.9% (active)

Q: With CC(C)Oc1ccc(C(=O)N2CCCC2C(=O)O)cc1 (centres undefined) as the molecule, how does the inhibition read?
A: 1.48% (inactive)

Q: With Cc1nc2c(=O)n(-c3ccc(F)c(Cl)c3)nc(C)c2s1 as the molecule, how does the inhibition read?
A: -1.25% (inactive)

Q: For Cc1cccc(-c2nc3c(c(SCC(=O)N(C)C)n2)CCCC3)c1, which inhibition is on record?
A: -3.93% (inactive)

Q: For Cn1c(=O)c2c(nc(SCC(=O)NC34CC5CC(CC(C5)C3)C4)n2C)n(C)c1=O, which inhibition is on record?
A: -0.07% (inactive)

Q: Which inhibition does the source give for Cc1ccc(SCc2cc(=O)[nH]c(N3CCN(C)CC3)n2)cc1 here?
A: 2.83% (inactive)

Q: With CCN(CC)S(=O)(=O)c1cc(NC(=O)Cc2n[nH]c(=O)c3ccccc23)ccc1C as the molecule, how does the inhibition read?
A: 7.13% (inactive)

Q: Which inhibition does the source give for COc1ccc(F)cc1S(=O)(=O)Nc1ccc2c(c1)OCCO2 here?
A: 2.41% (inactive)

Q: For COc1ccc(OC)c(NC(=O)NC2(C(F)(F)F)Oc3ccccc3O2)c1, which inhibition is on record?
A: -3.98% (inactive)

Q: With Cc1ccc(S(=O)(=O)c2c(C)cc(C)nc2Cl)c(C)c1 as the molecule, how does the inhibition read?
A: 1.23% (inactive)

Q: O=C1C(Cl)=C(Nc2ccccc2O)C(=O)N1c1ccccc1 was tested. Which inhibition did it give?
A: 42.6% (active)

Q: For O=C(O)c1ccc(N=Nc2c(O)[nH]c3ccccc23)cc1, which inhibition is on record?
A: -3.4% (inactive)

Q: Which inhibition does the source give for O=C1N=C(N2CCOCC2)S/C1=C1\C(=O)N(Cc2ccccc2)c2ccccc21 here?
A: 0.6% (inactive)

Q: Which inhibition does the source give for Cc1cccc(NC(=O)C2CCCC2)c1 here?
A: 13.7% (active)

Q: How did the inhibition turn out when O=c1[nH][nH]cc1C=Nc1ccccc1O was run?
A: -0.91% (inactive)

Q: For CCOc1ccc(NC(=O)Cn2sc3nc(C)cc(C)c3c2=O)cc1, which inhibition is on record?
A: 14.9% (active)

Q: With COc1cc(-c2cn[nH]c2N)cc(OC)c1OC as the molecule, how does the inhibition read?
A: 6.07% (inactive)

Q: Which inhibition does the source give for CN(C)C(=O)CSc1ncnc2scc(-c3ccccc3)c12 here?
A: 2.78% (inactive)

Q: COc1ccc(C(=O)NC(=S)Nc2nc(C)cc(C)n2)cc1Br was tested. Which inhibition did it give?
A: 13.4% (active)

Q: With O=C1c2ccccc2C(=O)N1/N=C/c1ccc(O)c(O)c1O as the molecule, how does the inhibition read?
A: 10.8% (inactive)

Q: For OCCC1CN(Cc2cccn2-c2nccs2)CCN1C1CCCCC1 (centres undefined), which inhibition is on record?
A: -4.98% (inactive)

Q: How did the inhibition turn out when CCC(C)(C(=O)NC1CCCC1)N(C)C(=O)c1ccccn1 (centres undefined) was run?
A: -5.14% (inactive)

Q: For O=C(NCC1(N2CCCCC2)CCCCC1)c1ccc(S(=O)(=O)N2CCCC2)cc1, which inhibition is on record?
A: 7.41% (inactive)

Q: Which inhibition does the source give for Cc1cc(C)c(C#N)c(SC2CCCCC2=O)n1 (centres undefined) here?
A: 0.86% (inactive)

Q: With O=C(CSc1ccccn1)N/N=C/c1cc([N+](=O)[O-])ccc1O as the molecule, how does the inhibition read?
A: 4.16% (inactive)

Q: For CCCC(c1nnnn1CC(=O)OCC)N(Cc1cc2ccc(C)cc2[nH]c1=O)C1CCCC1 (centres undefined), which inhibition is on record?
A: 7.33% (inactive)

Q: For CCOC(=O)C1C(=O)NC(SCC(=O)OC)=C(C#N)C1c1ccccc1OCC (centres undefined), which inhibition is on record?
A: -2.95% (inactive)

Q: How did the inhibition turn out when Cc1ccc(C2C3=C(Nc4[nH]n(-c5ccccc5)c(=O)c42)c2ccccc2C3=O)cc1 (centres undefined) was run?
A: 8.68% (inactive)

Q: N#Cc1cccc(C#N)c1N1CCC(C#N)CC1 was tested. Which inhibition did it give?
A: -4.3% (inactive)

Q: With Cc1ccc(C)c(NCc2ccccc2CO)c1 as the molecule, how does the inhibition read?
A: -3.27% (inactive)

Q: Which inhibition does the source give for COc1cccc(/C=N/n2c(-c3ccco3)nc3ccccc3c2=O)c1OC here?
A: -2.22% (inactive)

Q: Which inhibition does the source give for CCOc1ccc(/C=N/Nc2nc(=O)[nH]nc2C)cc1OC here?
A: 2.62% (inactive)

Q: COc1ccc(CCNC(=O)c2ccc3ccccc3n2)cc1OC was tested. Which inhibition did it give?
A: 1.59% (inactive)

Q: COc1ccc(Nc2ccccc2C(=O)O)cc1 was tested. Which inhibition did it give?
A: -1.06% (inactive)

Q: How did the inhibition turn out when S=c1nc(C2CCCCC2)[nH][nH]1 was run?
A: 14% (active)

Q: With COC(=O)CNC(=O)C1Nc2ccccc2C2C=CCC12 (centres undefined) as the molecule, how does the inhibition read?
A: 3.22% (inactive)

Q: Which inhibition does the source give for COc1ccc(C(=O)Nc2cccc(OC)c2)cc1 here?
A: 6.57% (inactive)

Q: With CC(C)(CNc1ccc([N+](=O)[O-])cc1Cl)CNS(C)(=O)=O as the molecule, how does the inhibition read?
A: -2.7% (inactive)

Q: Which inhibition does the source give for COCCCNC(=O)C1CCN(C(=O)c2cc3sccc3n2Cc2ccc(F)cc2)CC1 here?
A: 1.5% (inactive)

Q: With Cc1ccc(NC(=O)CN2C(=O)S/C(=C\c3ccc(-c4cccc(C(=O)O)c4C)o3)C2=O)cc1 as the molecule, how does the inhibition read?
A: 3.05% (inactive)

Q: Which inhibition does the source give for O=C(/C=C/NNC(=O)c1cccc(Br)c1)c1cccc(Br)c1 here?
A: 12.9% (active)

Q: How did the inhibition turn out when Cc1ccc(NC(=O)C2c3ccccc3Oc3ccccc32)nc1 was run?
A: -2.94% (inactive)

Q: CCN1CCN(C(=O)C23CCC(C)(C(=O)C2Br)C3(C)C)CC1 (centres undefined) was tested. Which inhibition did it give?
A: 5.77% (inactive)

Q: How did the inhibition turn out when NS(=O)(=O)c1cc(C(=O)OCC(=O)NC2CC2)ccc1Cl was run?
A: 0.47% (inactive)

Q: O=C(/C=C/c1ccco1)Nc1cc(Cl)ccc1C(=O)O was tested. Which inhibition did it give?
A: 13% (active)

Q: CC(=O)Nc1ccc2ccccc2c1 was tested. Which inhibition did it give?
A: 1.2% (inactive)

Q: How did the inhibition turn out when O=C(Cn1cnc2c(nnn2Cc2ccc(F)cc2)c1=O)N1CCCc2ccccc21 was run?
A: -5.31% (inactive)

Q: For Cn1cc(/C=N/NC(=O)c2ccc(C#N)cc2F)c2ccccc21, which inhibition is on record?
A: 1.51% (inactive)

Q: How did the inhibition turn out when O=C(NC1CCN(C(=O)N2c3ccccc3Sc3ccccc32)CC1)c1ccccc1Cl was run?
A: 2.41% (inactive)

Q: For COc1ccc(CSc2nnc(NC(C)=O)s2)cc1[N+](=O)[O-], which inhibition is on record?
A: -1.4% (inactive)

Q: With CCOC(=O)C1C(=O)NC(SCC(N)=O)=C(C#N)C1c1ccccc1OCC (centres undefined) as the molecule, how does the inhibition read?
A: 5.97% (inactive)

Q: Which inhibition does the source give for Cc1cc(C(=O)O)ccc1-c1ccc(/C=C2\NC(=O)N(Cc3ccccc3Cl)C2=O)o1 here?
A: 5.89% (inactive)

From PubChem BioAssay AID1376 (SRMLSC, 2008)
